Data as given in ChEMBL document CHEMBL3988442, “University of Dundee, Small-Polar-MMV Screening Library” (2021).
In all, about 48,000 compounds went through this assay and about 13,000 (27%) showed an effect of 50% or more. This is one part of the list.

system: Wolbachia pipientis; assay: Anti-Wolbachia Cell-Based Screen; type: functional; design: scale not given: in the data most compounds retested in dose-response had high values; settings: 5 µM

Row | Compound | Percent Effect [%]
1 | CN(C(=O)C1CSCN1S(=O)(=O)c1ccc(F)cc1)C1CC1 (centres undefined) | 5.468
2 | Cc1ccc(CN2CCC3(CCC3NS(=O)(=O)c3ccccc3)CC2)o1.O=C(O)C(F)(F)F (centres undefined) | -9.512
3 | CCC(C)NC(=O)CCc1ccnc2ccccc12 (centres undefined) | 0.4358
4 | Cc1ccccc1N1CC2(CCN(c3nncs3)C2)CC1=O (centres undefined) | 115.5
5 | Cc1ccc(C)c2c1NC(=O)C2CC(=O)O (centres undefined) | 5.742
6 | CCc1nc(C2CCCN2Cc2nnc(Cc3ccccc3)o2)no1 (centres undefined) | 6.131
7 | CCC(CNC(=O)C1CCC1)(OC)c1ccccc1 (centres undefined) | -1.894
8 | CC(C)(CO)Nc1cc(-c2ccccc2)ncn1 | 83.59
9 | Cc1nonc1C1CCCN1C(=O)c1cc2n(n1)CCCNC2 (centres undefined) | -3.031
10 | COC[C@@]12CCO[C@@H]1CCN(C(=O)C1CCOCC1)C2 | 4.117
11 | COCC(=O)N1CCC(c2nccnc2Oc2cccnc2C)CC1 | 0.288
12 | COc1ccc(N2Cc3nc(=O)[nH]n3C2=O)cc1 | -10.45
13 | CCN(Cc1cccc(F)c1)Cc1nc2c(cnn2C)c(=O)[nH]1 | 117.6
14 | CNC(=O)C1(CCCc2ccncc2)CCCN1 (centres undefined) | -10.96
15 | COCCn1ccnc1C1CCCN(C(=O)c2ccccc2C#N)C1 (centres undefined) | -8.592
16 | CC(C)c1nc(COc2cccc3c2NC(=O)CO3)cs1 | -10.7
17 | N#CC1COCCN1C(=O)c1ccc2[nH]ccc2c1 (centres undefined) | 142.7
18 | Cn1c(CCNC(=O)C2CCCN(C3CCOCC3)C2)n[nH]c1=O (centres undefined) | -0.6939
19 | CC1=C(C(=O)N(C)Cc2noc3c2CCCC3)C(C)NC(=O)N1 (centres undefined) | 99.57
20 | CN(C)Cc1cn2c(n1)CN(CC1CCCC1)CC2.O=C(O)C(F)(F)F.O=C(O)C(F)(F)F | -16.91
21 | CC1(C(=O)N2CCN(c3ncccn3)CC2)CNCCO1 (centres undefined) | 48.6
22 | Cc1ccccc1Cc1nc(CSc2nnc(N)n2C2CC2)no1 | 8.42
23 | NC(=O)COc1ccc(CN2CC[C@@]3(O)CCCC[C@H]3C2)cc1Cl | 11.68
24 | CCn1cc(C(=O)NCc2csc(Br)c2)cn1 | -5.042
25 | COc1ccc(CN2C[C@@H]3CN(S(=O)(=O)C4CC4)C[C@@H]3C2=O)cc1 | -20.01
26 | CSCCC(NC(N)=O)C(=O)Nc1ccc(-n2cccn2)nc1 (centres undefined) | -4.081

Row | Compound | Percent Effect [%]
27 | CCn1cc(C(=O)NCC(OC)c2cccc(Cl)c2)cn1 (centres undefined) | 4.602
28 | O=C(c1cccc(-n2cccn2)c1)N1CCCOC(Cn2cccn2)C1 (centres undefined) | 8.514
29 | O=C(c1n[nH]c(=O)c2ccccc12)N1CCCCC1c1ccn[nH]1 (centres undefined) | -2.968
30 | CC(C)COC(C)C(=O)N1CCCC1 (centres undefined) | -7.961
31 | CCN(CC)CCNC(=O)CCc1c(C)nn(-c2ccc(Cl)cc2)c1C | 108.7
32 | COc1cccc([C@H]2CN(C(=O)c3scc4c3CCCC4)C[C@@H]2N)c1 | -10.32
33 | Cc1nc(CC(=O)N2CCC(c3nn(C)c4ncccc34)CC2)cs1.Cl | 92.52
34 | COCCN(Cc1ccccn1)C(=O)CC1OCCc2ccccc21 (centres undefined) | -5.998
35 | CC(C)c1cccc(CSc2nnc(Cn3cncn3)o2)n1 | -1.93
36 | CS(=O)(=O)c1ccc(OCCNCc2ccc(F)cc2F)cc1 | -10.65
37 | COc1ccnc(N2CCN(C(=O)c3cc(C4CC4)[nH]n3)CC2)n1 | -20.97
38 | COC(=O)CCc1c(C)nn(-c2nc(C)cc(=O)[nH]2)c1C | 2.472
39 | COC(=O)c1ccc(F)c(S(=O)(=O)Nc2ccc(C(N)=O)cc2)c1 | 8.532
40 | Cc1ccc(CN2CC[C@@H]3[C@@H](CO[C@H]3CN(C)C)C2)o1.O=C(O)C(F)(F)F.O=C(O)C(F)(F)F | -16.8
41 | O=C1NCCCCC1NC(=O)C1(c2cccc(C(F)(F)F)c2)CC1 (centres undefined) | -27.01
42 | Cc1nc(CC(=O)N2CCC(c3ccn4nccc4n3)CC2)cs1 | 100.2
43 | CN(CCC#N)C(=O)CSc1cc(F)ccc1F | 10.19
44 | CN(C)C[C@H]1OC[C@@H]2CCN(C(=O)c3ccco3)C[C@@H]21.O=C(O)C(F)(F)F | 5.332
45 | c1cc(-c2cnc(NC3CC3)nc2[C@@H]2CCCO2)ccn1 | 175.9
46 | COCC1Cn2nnc(-c3cnn(C)c3)c2CN1Cc1ccoc1.O=C(O)C(F)(F)F (centres undefined) | 100.4
47 | CN1CC(=O)N(c2cccnc2)Cc2c(NC3CC3)ncnc21 | 103.4
48 | COCCN(C)C[C@@H]1CN(C(=O)c2ccc(OC)c(F)c2)C[C@@H]1CO | 94.27
49 | COCCOc1cccc(C(=O)N2CCCC(n3ccnc3)C2)c1 (centres undefined) | 85.64
50 | CC(C)CN(CC(C)C)Cn1ncc2cn(-c3ccccc3)nc2c1=O | 8.982
51 | COc1ccccc1CN1C[C@@H]2CN(C(C)=O)CCO[C@@H]2C1.O=C(O)C(F)(F)F | 111.4
52 | CCN1CCC(CNC(=O)C2(c3cccc(C)c3)CC2)C1 (centres undefined) | -3.143

Row | Compound | Percent Effect [%]
53 | NC(=O)c1ccc(N2CCCCC2)c(NC(=O)c2cncc(Br)c2)c1 | 8.346
54 | CCC1CN(C(=O)c2cncc(C)c2)CCC(=O)N1Cc1ccccc1 (centres undefined) | -10.11
55 | Cc1occc1C(=O)N1C[C@@H]2CCCO[C@@H]2[C@H](NC(=O)CC2CC2)C1 | 111.2
56 | CC(=O)Nc1ncc(S(=O)(=O)Nc2ccc(F)cc2)s1 | 1.75
57 | Cc1nn(C)c(Cl)c1C1CCCN1Cc1nnc(C2CC2)n1C (centres undefined) | -12.44
58 | O=C1CN(C(=O)c2ccc(F)cc2)CC(O)CN1Cc1cccs1 (centres undefined) | 106.9
59 | OCc1csc(N2CCCN(Cc3ccc(F)cc3)CC2)n1 | 11.91
60 | Cc1cnccc1CN(C)Cc1c[nH]nc1-c1ccc(F)cc1F | -6.627
61 | Cc1cc2c(cc1C(=O)N1CC[C@H](CO)[C@@H](O)C1)OCCO2 | -2.803
62 | OC1CCN(Cc2c(-c3ccco3)[nH]c3ncccc23)CC1 | 97.96
63 | CCc1ncc(C(=O)N2CCN(Cc3ncccc3C)CC2)cn1 | 86.86
64 | CS(=O)(=O)CCNCc1ccc(OCc2cscn2)cc1 | -7.403
65 | Cc1cc(C)n(CC2CCCN2C(=O)c2ccc3c(c2)nnn3C)n1 (centres undefined) | -2.526
66 | COCC1CN(C(=O)Cc2cccs2)Cc2c1cnn2C (centres undefined) | -7.933
67 | Cn1ccnc1-c1cn(CCc2nnc(N)s2)nn1 | 90.14
68 | O=C(O)C(F)(F)F.O=S(=O)(c1ccccc1)N1C[C@@H]2COC[C@]2(CN2CCOCC2)C1 | 14.04
69 | CNC(=O)c1cnc2n1CCN(Cc1cccnc1OC)C2 | -12.45
70 | c1cncc(CN2CCC(NCCc3ccc4c(c3)OCO4)CC2)c1 | 3.399
71 | CNc1cncc(C2CCCN2C(=O)c2ccc3nc(C)[nH]c3c2)n1 (centres undefined) | 94.32
72 | O=C(c1ccccn1)N1CCC(Oc2ncccc2Cl)CC1 | 6.011
73 | c1coc(CN2CCn3c(CN4CCOCC4)nnc3C2)c1 | 0.1546
74 | CCC1(c2ccc(NS(=O)(=O)c3cccs3)cc2)CCC(=O)NC1=O (centres undefined) | 2.702
75 | COc1ccc(-c2nnc([C@H]3CCN(C4CCC4)C3)o2)cc1 | -7.791
76 | O=C(Cn1cnnn1)N1CCCCC1Cn1cccn1 (centres undefined) | -6.209
77 | Cc1ncsc1-c1cc(C(=O)NCCO)ccn1 | 109.9
78 | O=C(NC1CCN(C(=O)C2CCCCC2)C1)c1ccncc1Cl (centres undefined) | 79.99

Row | Compound | Percent Effect [%]
79 | CC(C)N1C[C@@H](F)[C@@H](OCc2nc3ncccc3[nH]2)C1 | -12.53
80 | CCOc1c(Br)cc(CNC(C)c2nnc3n2CCC3)cc1OC (centres undefined) | -3.79
81 | Cc1nc(CN2CCC3(CC2)NC(=O)CC3c2ccncc2)cs1.O=C(O)C(F)(F)F.O=C(O)C(F)(F)F (centres undefined) | 104.7
82 | Cc1nc(CCNC(=O)CC2CCN(C(C)C)CC2)sc1Cl | -9.554
83 | O=C(c1ccccn1)N1CCCC(c2nccn2Cc2ccncc2)C1 (centres undefined) | -10.11
84 | CS(=O)(=O)Cc1ccc(OCc2ccc(F)cc2)cc1 | -17.41
85 | Cc1cc(C(=O)N2C[C@H]3CC[C@@H]2CN(C)C3)ccc1Cl | -9.049
86 | CCN1C[C@@H]2CN(C(=O)c3cccn3C)C[C@@H]2C1=O | -32.3
87 | CC(Cc1cccnc1)Nc1ncnc2cccc(F)c12 (centres undefined) | -13.17
88 | CN(C)c1ccc(CC(=O)N[C@@H]2CCNC[C@H]2O)cc1 | -6.485
89 | Fc1ccc(N2CCC3(CC2)CC(OCc2cccnc2)CO3)cc1.O=C(O)C(F)(F)F (centres undefined) | -13.34
90 | CC(C)NC(=O)CCNC(=O)CCc1cc(Br)cs1 | -10.2
91 | CC(=O)NCC(=O)N1Cc2nccn2CC(CN2CCCC2=O)C1 (centres undefined) | 14.08
92 | Cc1ccsc1C(=O)N1CCCC(c2[nH]ncc2S(C)(=O)=O)C1 (centres undefined) | 116.3
93 | N#Cc1cccc(CNCCC(=O)N2CCc3sccc3C2)c1 | -10.34
94 | COCCN1CCO[C@@H]2CN(Cc3ccccc3OC)C[C@@H]2C1.O=C(O)C(F)(F)F.O=C(O)C(F)(F)F | 1.646
95 | COCCN1CCN(Cc2cccc(C(N)=O)c2)CC1C (centres undefined) | 5.406
96 | COc1ccnc(CNc2nc(C)nc3ccsc23)c1 | -33.44
97 | O=C(Nc1ccc(Cl)cn1)c1cncc(C2CCNCC2)n1 | 119.3
98 | CC(NC(C)(C)CN)c1ccccc1 (centres undefined) | -0.2011
99 | C=C(Cl)CN1CCC(C(=O)c2cc(F)ccc2F)CC1 | -0.07038
100 | CCn1ccnc1CN1CCN(c2ncnc3ccccc23)CC1 | 5.306
101 | COc1ccc(OCc2nc(C(=O)NCCN3CCOCC3)co2)cc1 | -20.12
102 | CCc1nc(CNCC2CCCN2c2cc(NC)ncn2)cs1 (centres undefined) | 9.196
103 | CCC(CO)N(Cc1ccco1)C(=O)c1ccccc1SC (centres undefined) | -1.914
104 | O=C(NCCn1nc(-n2cncn2)ccc1=O)c1ccc(F)cc1F | 119.8
